Pf growth 48h = inhibits P. falciparum growth in the first generation, 48 h. Potency, µM (doses to about 28.7 µM), for the others: at the highest dose activity change, negative = inhibition, hits mostly inhibitors. AID 504832. hit rate 5.9% among 310,000. P. falciparum luciferase growth in erythrocytes, 48 h
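Compounds are pin-transferred into medium, infected erythrocytes (2% hematocrit, 0.1% parasitemia final) are added, and plates sit one parasite generation at 37 C in 5% CO2. Detection reagent is then added and luminescence measured.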
VACV Venus inh = inhibitors of vaccinia virus (Venus reporter); Vaccinia virus Venus reporter expression, fluorescence; Potency, µM (highest dose often 36.5 µM), inactives show at the highest dose activity change, negative = inhibition, most hits filed as inhibitors; hit rate 0.46% among 330,000; calls by dose curve; tested in A549 cells; also: nearly all actives have a fitted effect of over 30% in size
AMA1-RON2 inh = AMA1-RON2 (P. falciparum) interaction inhibition | AlphaScreen AMA1-biotinylated RON2 peptide binding | Potency, µM (top dose mostly 58.2 µM), for inactives: at the top dose activity change, negative = inhibition, most hits filed as inhibitors | hit rate 0.2% among 360,000 | AID 720542;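 also: 0% = vehicle wells and -100% = peptide control; nearly all actives have a fitted effect of over 45% in size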
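AMA1 (3D7) with his tag at 25 nM final met compounds first, then biotinylated RON2 peptide at 25 nM; detection used donor plus acceptor beads, 10 µg/mL apiece, read by AlphaScreen after 30 min at room temperature.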
Pf growth 96h = P. falciparum growth inhibition at 96 hour, primary screen for plastid delayed-death inhibitors. AID 504834. hit rate 6.9% among 320,000. Potency, µM (highest dose often 28.7 µM), inactives show at the top dose activity change, negative = inhibition, actives largely listed as inhibitors. P. falciparum luciferase reporter growth, 96 h
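Readout is luminescence from an integrated firefly luciferase in P. falciparum. Red cells, 2% hematocrit and 0.05% parasitemia final, were cultured with compound through two parasite generations (96 hours) at 37 C, 5% CO2.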
Vaccinia mCherry = vaccinia inhibition (mCherry reporter). Vaccinia virus mCherry reporter infection, fluorescence. hit rate 0.63% among 310,000. Potency, µM (series often up to 36.5 µM), without a hit: at the top dose activity change, negative = inhibition, hits mostly inhibitors; calls by dose curve; tested in A549 cells; also: nearly all actives have a fitted effect of over 35% in size
* marks the source's active call; other numbers are inactive results; i = inactive; ? = inconclusive; . = not tested or not shown; [ ] = dose if it differs, or a comment. Hits are enriched below; roughly 8.7% of the tested compounds scored in any of these assays. Unless noted, calls follow the shape of the dose curve; as a rule, active = well fitted curve in the direction sought with a large enough effect; inconclusive = small, poorly fitted or top-dose-only effect, or another doubt; inactive = no such curve, though single readings can be large; an effect the other way counts as inactive or inconclusive. Unless noted, % is scaled to controls: 0 for no effect and ±100 for the full control effect; potency is read from the fitted curve at half-maximal effect.

SMILES	Pf growth 48h	VACV Venus inh	AMA1-RON2 inh	Pf growth 96h	Vaccinia mCherry
CN(Cc1ccccc1)C(=O)c1ccc2c(c1)N(Cc1ccccc1F)C(=O)c1ccccc1S2(=O)=O	.	-5.6%	.	.	-5.5%
Cc1ccccc1C(=NC(=O)c1ccccc1)c1ccccc1	8.28µM*	-14.2%	-7.8%	6.57µM*	.
NC(=O)c1cc(Cc2ccccc2)sc1NC(=O)c1ccco1	50.6%	.	-0.7%	.	.
CCOc1ccccc1NC(=O)c1cc(S(=O)(=O)N2CCOCC2)cn1C	.	-17.1%	.	.	i
CCCn1c(N2CCN(CC(=O)c3c(C)n(C)c4ccccc34)CC2)nc2c1c(=O)[nH]c(=O)n2C	0.0828µM*	-31.6%	-3.3%	134.1%	.
Cc1cccc(-n2c(C)nnc2SCC(=O)NC(C)c2ccco2)c1 (stereo not given)	.	-15.8%	.	.	-19.8%
Cc1ccc(C(=O)Nc2cccc(-c3nc(CNC(=O)[C@@H]4C[C@@H](C)NC(=S)N4)c(C)o3)c2)s1	.	-17.6%	.	.	-22.0%
COc1cc(C(C)=O)ccc1OCC(=O)Nc1ccccc1N1CCCCC1	13.1µM*	?	-20.2%	?	?
CC1CN(S(=O)(=O)c2cc(C(=O)NCCCN3CCCC3=O)ccc2Cl)CC(C)O1 (stereo not given)	.	-10.7%	-9.2%	.	-14.6%
COc1ccccc1Cc1nc2ccccc2nc1SCC(=O)Nc1cc(Cl)ccc1OC	.	-5.0%	.	.	-9.4%
C=C(C)c1cccc(C(C)(C)NC(=O)N2CCOCC2)c1	-5.2%	-11.7%	-5.3%	.	-11.5%
Cc1cc(NCCCn2ccnc2)n2nc(-c3ccc(Cl)cc3)cc2n1	2.62µM*	-6.2%	-1.8%	20.0%	-21.1%
Cc1c(C(=O)N2CCCC2)sc2ncnc(NCCCN3CCOCC3)c12	.	0.0%	.	.	i
CN(C)C1=NC[C@H](Cc2ccccc2)N1CCCCc1ccccc1	13.1µM*	-27.2%	-0.1%	?	-4.8%
Cc1oc2c(c(C)cc3oc(=O)c(CC(=O)NCc4ccc(F)cc4)c(C)c32)c1C	.	-8.7%	.	.	-8.2%
CCOc1ccc(NC(=O)CC2C(=O)N(c3ccc(OC)cc3)C(=O)N2CCc2ccc(OC)c(OC)c2)cc1 (stereo not given)	?	.	-12.7%	2.2%	.
CCN(CC)S(=O)(=O)c1ccc2c(c1)N(CC(=O)NCc1ccccc1)C(=O)C1CCCCN21 (stereo not given)	.	-6.6%	.	.	4.7%
Cn1c(=O)c(C(=O)CSc2nnc(Nc3ccccc3)s2)c(N)n(Cc2ccccc2)c1=O	?	-5.7%	3.7%	.	i
CCOC(=O)Nc1ccc2c(c1)C(=NO)c1ccccc1-2	.	?	-8.6%	.	-25.7%
COc1ccccc1N(Cc1ccccc1)S(=O)(=O)c1cccc(C(=O)NC2CC(C)(C)NC(C)(C)C2)c1	5.86µM*	?	-1.8%	4.65µM*	?
C=CCNc1nc(Cl)nc(Nc2ccc([N+](=O)[O-])cc2)n1	15.7%	-28.2%	-0.7%	2.33µM*	-9.8%
Cc1ccc2nc(-c3ccccc3O)c(Nc3ccc4c(c3)OCCO4)n2c1	11.7µM*	-17.2%	49.5%	11.7µM*	-10.2%
NNC(=O)c1ccc(C(=O)N(c2ccccc2)c2ccccc2)cc1	.	14.2%	.	.	-8.2%
Cc1cc(OC(C)C(N)=O)nc(-c2ccccc2)n1 (stereo not given)	14.7µM*	-23.4%	53.4%	10.0%	2.5%
CCSc1nnc(SCC(=O)c2c(N)n(C)c(=O)n(C)c2=O)s1	?	-7.1%	-1.0%	4.15µM*	-14.1%
SMILES	Pf growth 48h	VACV Venus inh	AMA1-RON2 inh	Pf growth 96h	Vaccinia mCherry
COc1ccccc1N1CCN(C(=O)c2ccc(COc3cccc4c3OC(C)(C)C4)cc2)CC1	10.4µM*	?	-20.7%	?	?
Cc1ccc(NC(=O)Cn2nc(C(=O)Nc3ccc(C)cc3)ccc2=O)cc1	-16.5%	-12.1%	-7.0%	13.1µM*	i
CCOc1ccc2nc(SCC(=O)N(CC(C)C)c3c(N)n(Cc4ccccc4)c(=O)[nH]c3=O)[nH]c2c1	?	-7.7%	-3.1%	11.7µM*	-9.2%
CCCCC(=O)Nc1nn(CC)c2nc3c(C)cccc3cc12	.	-9.3%	24.1%	?	-23.8%
Cc1cc(C(=O)Nc2ccccc2-c2nc(CNC(=O)c3cc4ccccc4cn3)c(C)o2)c(C)o1	.	7.0%	.	.	-8.1%
COc1ccc(-n2nc(C(=O)NCC(=O)N3CCC4(CC3)OCCO4)c3ccccc3c2=O)cc1	4.9%	-6.4%	1.6%	2.7%	-2.0%
CC(=O)c1cccc(NC(=O)CCc2nc3cccnc3n2Cc2cccs2)c1	.	-5.8%	.	.	-9.6%[7.34 µM]
Cc1cccc(Nc2ccc([N+](=O)[O-])cc2C(=O)O)c1	8.5%	-0.6%	-3.3%	9.8%	i
Cc1cccc(C)c1NC(=O)C(=O)NCCc1c[nH]c2ccccc12	5.22µM*	6.4%	-6.4%	?	?
N=C1S/C(=C\c2ccc(-c3cccc(Cl)c3)o2)C(=O)N1c1nccs1	4.65µM*	-8.9%	71.3%	?	-1.5%
CCc1cc(=O)oc2c(CNCc3c(F)cccc3Cl)c(O)ccc12	9.28µM*	-17.4%	38.3%	?	-12.3%
COC(=O)c1c(-c2cccs2)csc1NC(=O)c1cc(OC)c(OC)c(OC)c1	.	-19.8%[7.34 µM]	.	.	-13.0%[7.34 µM]
Cc1ccc(CC2C(=O)N(c3ncccn3)C(=O)C2C)cc1 (stereo not given)	.	-12.1%	0.7%	0.828µM*	i
O=C1c2ccccc2-c2onc3c(N4CCN(CCO)CC4)cc(N4CCN(C(=O)c5ccco5)CC4)c1c23	?	233.2%	14.1µM*	?	?
CCCCN(C)CCNC(=S)Nc1ccc2nc(N3CCN(CC)CC3)cc(C)c2c1	2.33µM*	?	2.2%	?	?
CN(C)CCCN1C(=O)c2cc3ccccc3cc2C1=O	0.4%	.	0.0%	16.8%	.
O=c1cc(-c2ccccc2)n2c(SCc3c(F)cccc3Cl)nnc2[nH]1	.	-8.8%	.	.	-1.6%
Cc1ccccc1-n1nc2c(c1NC(=O)CCCl)CSC2	-0.9%	.	-1.2%	-11.1%	.
C=CC(=O)N1C/C(=C/c2ccc(F)cc2)C(=O)/C(=C\c2ccc(F)cc2)C1	.	7.94µM*	1.3%	.	?
COc1ccc(OC)c(-c2nn(-c3ccccc3)cc2C(=O)NCC(c2ccco2)N2CCCC2)c1 (stereo not given)	9.28µM*	.	-6.1%	?	.
CCCc1cc(=O)[nH]c(NCCc2ccccc2)n1	?	-1.0%	-7.7%	13.1µM*	-13.5%
COCC(C)NC(=O)C1=CC(c2ccc3c(c2)OCO3)=NS(=O)(=O)N1C (stereo not given)	.	1.1%	.	.	-7.5%
COc1ccc(CCNC(=O)Cc2c(C)c3cc4c(C(C)(C)C)coc4c(C)c3oc2=O)cc1	.	-3.9%	.	.	-9.2%
CCN(CC)c1ccc2c(-c3ccc(S(=O)(=O)O)cc3S(=O)(=O)[O-])c3ccc(=[N+](CC)CC)cc-3oc2c1	-0.6%	.	14.1µM*	0.0%	.

High-throughput results as filed in PubChem BioAssay.
